# Laboratory results taken from PubChem BioAssay (Tox21).
# Records with an inconclusive call do not appear. Entries that show only a call come without a potency. Activity calls are given as the source filed them. Calls come from the whole dose curve; as a rule, active = well fitted curve in the direction sought with a large enough effect in the repeat runs; inconclusive = weak or mixed curves; inactive = no such curve, though single readings can be large; an effect the other way counts as inactive or inconclusive.
# Assay: qHTS assay to identify small molecule agonists of the sonic hedgehog signaling (Shh) pathway - cell viability counter screen (AID 1259366); note: nearly all actives have a fitted effect of over 50% in size
# Conditions: NIH/3T3 Gli1-Luc viability, CellTiter-Fluor, 24 h; series mostly up to 92.4 µM
# How it was run: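 Cytotoxicity counter screen run in the same wells as the Shh reporter assay. NIH/3T3 cells carrying a Gli1 response element–driven luciferase were treated with DMSO-dissolved compounds for 24hr, and live-cell protease activity was measured with CellTiter-Fluor.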
row,SMILES,Potency
1,ClC1=C(Cl)C1(Cl)Cl,inactive
2,Cc1ccc(Nc2c(F)cccc2Cl)c(CC(=O)O)c1,inactive
3,CC(C)C(=O)OCCOc1ccccc1,inactive
4,CCCCCCCCCCCSCC(=O)O,inactive

# Assay: qHTS assay to identify small molecule antagonists of the sonic hedgehog signaling (Shh) pathway - cell viability counter screen (AID 1259367); note: nearly all actives have a fitted effect of over 55% in size
# Conditions: NIH/3T3 Gli1-Luc viability, CellTiter-Fluor, 24 h; series mostly up to 92.4 µM
# How it was run: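 Using CellTiter-Fluor, viability of Gli1-Luc reporter 3T3 cells is read by fluorescence in the wells used for the Shh luciferase assay. Treatment lasts 23 hr with conditioned medium, then reagent 1 hr at 37C.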
row,SMILES,Potency
1,Cc1ccc(NC(=O)N(C)C)cc1NC(=O)N(C)C,inactive
2,O=C(O)c1cccc(Oc2ccccc2)c1,inactive
3,Nc1c(Cl)cc(Cl)cc1[N+](=O)[O-],inactive
4,C=C(C)c1ccccc1,inactive
5,CCCCCc1ccco1,inactive
6,CSCC[C@H](NC(=O)[C@H](Cc1c[nH]c2ccccc12)NC(=O)CCNC(=O)OC(C)(C)C)C(=O)N[C@@H](CC(=O)O)C(=O)N[C@@H](Cc1ccccc1)C(N)=O,inactive
7,CCCCCCOC(=O)CCCCC,inactive
8,O=C(Nc1ccc(C(=O)O)c(O)c1)c1ccccc1,inactive
9,COC(OC)OC,inactive
10,CC(C)COC(=O)COc1cc(Cl)c(Cl)cc1Cl,inactive
11,BrC(Br)C(Br)Br,inactive
12,O=c1[nH][nH]c(=O)c2cc([N+](=O)[O-])ccc12,inactive
13,C1CCCCC1,inactive
14,O=C(Oc1ccccc1)c1ccc2ccccc2c1O,inactive
15,COC(=O)CC(C(C)=O)C(=O)OC (configuration not stated),inactive
16,NC(=O)c1ccccc1[N+](=O)[O-],inactive
17,Cc1ccc(N(CCO)CCO)cc1,inactive
18,CC[C@H]1OC(=O)[C@H](C)[C@@H](O[C@H]2C[C@@](C)(OC)[C@@H](O)[C@H](C)O2)[C@H](C)[C@@H](O[C@@H]2O[C@H](C)C[C@H](N(C)C)[C@H]2O)[C@](C)(O)C[C@@H](C)CN(C)[C@H](C)[C@@H](O)[C@]1(C)O,inactive
